The source of these data is publication PMC7862700, “An all-to-all approach to the identification of sequence-specific readers for epigenetic DNA modifications on cytosine”.

Common to all, as to test: DAPPL (digital affinity profiling via proximity ligation, sequencing); 10 mM Tris-HCl pH 7.5, 50 mM NaCl, 1 mM DTT, 4% glycerol, room temperature, 30 min; GST-TFs on glutathione beads, 16-mer random dsDNA library, 0.1% formaldehyde crosslink after washing; high values mean tight binding
Test [1] addresses T1, FLI1 (Homo sapiens, UniProt Q01543 1-452).
T1 sequence: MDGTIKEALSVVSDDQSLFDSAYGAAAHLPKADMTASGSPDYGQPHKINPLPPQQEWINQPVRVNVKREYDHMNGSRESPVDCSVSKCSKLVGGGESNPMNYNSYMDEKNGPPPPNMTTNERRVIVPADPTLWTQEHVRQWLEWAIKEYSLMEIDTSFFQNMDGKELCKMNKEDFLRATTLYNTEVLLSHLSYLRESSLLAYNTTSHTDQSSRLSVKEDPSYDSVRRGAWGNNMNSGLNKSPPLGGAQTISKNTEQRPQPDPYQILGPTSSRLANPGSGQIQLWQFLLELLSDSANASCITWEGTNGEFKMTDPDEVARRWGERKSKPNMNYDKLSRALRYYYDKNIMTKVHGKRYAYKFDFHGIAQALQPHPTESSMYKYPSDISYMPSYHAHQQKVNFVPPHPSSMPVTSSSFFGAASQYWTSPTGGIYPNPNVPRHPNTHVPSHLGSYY
Conditions: protein: recombinant; tags: N-terminal GST; dsDNA, one strand shown. Put shortly: (§1)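 Each value of binding signal is a hexamer's read frequency for a factor divided by the same hexamer's frequency in the tag-only sample. Barcoded, bead-captured GST fusions of human transcription factors made in yeast were pooled with that sample and incubated with 200 nmole of a random double-stranded 16-mer DNA library in Tris/NaCl/DTT/glycerol buffer at room temperature for 30 min. Washing, 0.1% formaldehyde crosslinking, proximity ligation, PCR and Illumina NextSeq500 sequencing followed.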

Test [2] deals with T2, ELK1 (Homo sapiens, UniProt P19419 1-428).
T2 sequence: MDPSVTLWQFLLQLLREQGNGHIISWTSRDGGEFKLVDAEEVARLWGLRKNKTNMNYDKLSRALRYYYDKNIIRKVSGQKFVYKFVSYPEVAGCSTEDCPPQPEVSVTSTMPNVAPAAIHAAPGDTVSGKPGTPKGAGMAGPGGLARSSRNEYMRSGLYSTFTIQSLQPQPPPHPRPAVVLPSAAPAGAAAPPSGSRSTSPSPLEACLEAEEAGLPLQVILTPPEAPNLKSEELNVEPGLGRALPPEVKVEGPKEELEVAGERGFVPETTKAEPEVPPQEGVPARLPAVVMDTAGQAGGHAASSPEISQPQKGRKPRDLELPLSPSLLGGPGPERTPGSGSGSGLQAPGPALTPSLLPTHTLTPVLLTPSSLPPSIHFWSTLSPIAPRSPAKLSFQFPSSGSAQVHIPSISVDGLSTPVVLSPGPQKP
The conditions noted are these: protein: recombinant; tags: N-terminal GST; dsDNA, one strand shown. Put shortly:
as §1

In test [3] the target is T3, ELK3 (Homo sapiens, UniProt P41970 1-407).
T3 sequence: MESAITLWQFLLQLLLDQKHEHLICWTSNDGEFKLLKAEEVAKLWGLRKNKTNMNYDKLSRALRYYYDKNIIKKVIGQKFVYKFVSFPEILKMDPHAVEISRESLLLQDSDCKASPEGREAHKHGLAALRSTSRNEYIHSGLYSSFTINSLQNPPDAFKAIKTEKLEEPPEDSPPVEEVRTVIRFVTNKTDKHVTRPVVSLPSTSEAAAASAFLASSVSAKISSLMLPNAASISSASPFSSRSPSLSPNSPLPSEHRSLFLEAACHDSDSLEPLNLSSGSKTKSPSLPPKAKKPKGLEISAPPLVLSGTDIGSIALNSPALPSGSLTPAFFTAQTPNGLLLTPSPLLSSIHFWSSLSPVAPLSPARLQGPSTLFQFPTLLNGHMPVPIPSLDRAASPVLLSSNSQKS
Conditions: protein: recombinant; tags: N-terminal GST; dsDNA, one strand shown. Put shortly:
as §1

The target in test [4] is HSF1 (Homo sapiens, UniProt Q00613 1-529). The conditions noted are these: protein: recombinant; tags: N-terminal GST; chain copies: 3; dsDNA, one strand shown. Put shortly: as §1
For test [5], the target named is T4, ETV2 (Homo sapiens, UniProt O00321 1-342).
T4 sequence: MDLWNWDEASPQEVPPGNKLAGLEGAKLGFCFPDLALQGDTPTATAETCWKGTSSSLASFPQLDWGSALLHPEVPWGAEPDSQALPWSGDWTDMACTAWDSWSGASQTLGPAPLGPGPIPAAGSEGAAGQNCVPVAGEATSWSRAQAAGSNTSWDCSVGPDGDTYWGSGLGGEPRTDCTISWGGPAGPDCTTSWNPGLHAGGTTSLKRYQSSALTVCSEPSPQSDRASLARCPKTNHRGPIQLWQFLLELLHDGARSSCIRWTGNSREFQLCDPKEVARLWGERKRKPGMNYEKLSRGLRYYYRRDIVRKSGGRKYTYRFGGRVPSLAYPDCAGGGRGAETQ
The conditions noted are these: protein: recombinant; tags: N-terminal GST; dsDNA, one strand shown. The method, boiled down:
as §1

Test [6] deals with T5, ELF3 (Homo sapiens, UniProt P78545 1-371).
T5 sequence: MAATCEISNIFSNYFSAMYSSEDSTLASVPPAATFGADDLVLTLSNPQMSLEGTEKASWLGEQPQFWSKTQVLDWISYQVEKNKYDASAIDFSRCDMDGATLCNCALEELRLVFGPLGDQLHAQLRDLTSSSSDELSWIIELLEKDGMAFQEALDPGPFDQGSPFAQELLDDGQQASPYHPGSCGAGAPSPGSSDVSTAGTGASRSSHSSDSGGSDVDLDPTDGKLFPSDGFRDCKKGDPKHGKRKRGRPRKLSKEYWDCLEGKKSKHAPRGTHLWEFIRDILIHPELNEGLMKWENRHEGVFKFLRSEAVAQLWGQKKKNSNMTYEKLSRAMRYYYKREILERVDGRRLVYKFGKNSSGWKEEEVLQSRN
Conditions: protein: recombinant; tags: N-terminal GST; dsDNA, one strand shown. The method, boiled down:
as §1

Test [7] deals with CRX (Homo sapiens, UniProt O43186 1-299). The conditions noted are these: protein: recombinant; tags: N-terminal GST; dsDNA, one strand shown. The method, boiled down:
as §1

In test [8] the target is T6, ETV3L (Homo sapiens, UniProt Q6ZN32 1-361).
T6 sequence: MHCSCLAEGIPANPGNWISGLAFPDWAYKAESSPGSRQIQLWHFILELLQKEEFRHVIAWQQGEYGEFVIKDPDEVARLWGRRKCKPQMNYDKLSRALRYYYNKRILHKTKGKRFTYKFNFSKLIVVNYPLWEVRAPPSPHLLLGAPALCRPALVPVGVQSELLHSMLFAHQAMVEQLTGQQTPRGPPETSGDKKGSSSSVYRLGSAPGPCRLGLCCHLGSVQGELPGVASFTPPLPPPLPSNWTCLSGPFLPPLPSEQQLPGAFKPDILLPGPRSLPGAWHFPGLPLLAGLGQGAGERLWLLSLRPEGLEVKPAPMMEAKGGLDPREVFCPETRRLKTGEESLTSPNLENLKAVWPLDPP
Conditions: protein: recombinant; tags: N-terminal GST; dsDNA, one strand shown. Put shortly: as §1

The target in test [9] is T7, GABPA (Homo sapiens, UniProt Q06546 1-454).
T7 sequence: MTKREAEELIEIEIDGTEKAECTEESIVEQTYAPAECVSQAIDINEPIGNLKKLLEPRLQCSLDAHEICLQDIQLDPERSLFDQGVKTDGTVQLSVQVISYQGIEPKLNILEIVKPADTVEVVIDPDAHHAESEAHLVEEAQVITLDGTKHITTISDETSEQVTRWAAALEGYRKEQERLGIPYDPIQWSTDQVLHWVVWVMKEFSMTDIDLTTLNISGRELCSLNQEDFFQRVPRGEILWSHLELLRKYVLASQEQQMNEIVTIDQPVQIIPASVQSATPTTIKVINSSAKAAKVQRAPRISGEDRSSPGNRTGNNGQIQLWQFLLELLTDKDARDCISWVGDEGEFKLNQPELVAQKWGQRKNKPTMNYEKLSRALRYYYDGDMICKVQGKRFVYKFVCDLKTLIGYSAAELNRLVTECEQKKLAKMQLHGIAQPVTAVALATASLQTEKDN
Conditions: protein: recombinant; tags: N-terminal GST; dsDNA, one strand shown. The method, boiled down: as §1

In test [10] the target is T8, EHF (Homo sapiens, UniProt Q9NZC4 1-300).
T8 sequence: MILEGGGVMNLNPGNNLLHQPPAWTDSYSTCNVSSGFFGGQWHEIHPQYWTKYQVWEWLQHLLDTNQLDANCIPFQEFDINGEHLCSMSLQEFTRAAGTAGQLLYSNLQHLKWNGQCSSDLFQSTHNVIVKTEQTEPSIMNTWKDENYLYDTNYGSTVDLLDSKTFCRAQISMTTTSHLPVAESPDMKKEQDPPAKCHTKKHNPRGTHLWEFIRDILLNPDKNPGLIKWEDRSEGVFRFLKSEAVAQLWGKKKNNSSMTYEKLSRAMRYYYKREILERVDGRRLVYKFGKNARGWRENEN
Conditions: protein: recombinant; tags: N-terminal GST; dsDNA, one strand shown. The method, boiled down: as §1

Test [11] addresses T9, ETV7 (Homo sapiens, UniProt Q9Y603 1-341).
T9 sequence: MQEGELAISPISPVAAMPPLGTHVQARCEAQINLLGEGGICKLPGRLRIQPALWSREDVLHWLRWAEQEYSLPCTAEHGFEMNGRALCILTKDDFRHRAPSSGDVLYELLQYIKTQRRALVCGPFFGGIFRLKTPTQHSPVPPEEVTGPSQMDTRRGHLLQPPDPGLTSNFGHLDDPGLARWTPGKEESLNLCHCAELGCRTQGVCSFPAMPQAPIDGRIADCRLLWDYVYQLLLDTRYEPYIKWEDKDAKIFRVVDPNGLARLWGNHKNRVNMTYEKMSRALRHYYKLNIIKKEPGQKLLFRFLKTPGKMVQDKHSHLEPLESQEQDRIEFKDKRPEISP
Conditions: protein: recombinant; tags: N-terminal GST; dsDNA, one strand shown. Put shortly: as §1

The target of test [12] is ETV6 (Homo sapiens, UniProt P41212 1-452). Conditions: protein: recombinant; tags: N-terminal GST; dsDNA, one strand shown. Put shortly: as §1
Chain of ETV6 (P41212 whole entry): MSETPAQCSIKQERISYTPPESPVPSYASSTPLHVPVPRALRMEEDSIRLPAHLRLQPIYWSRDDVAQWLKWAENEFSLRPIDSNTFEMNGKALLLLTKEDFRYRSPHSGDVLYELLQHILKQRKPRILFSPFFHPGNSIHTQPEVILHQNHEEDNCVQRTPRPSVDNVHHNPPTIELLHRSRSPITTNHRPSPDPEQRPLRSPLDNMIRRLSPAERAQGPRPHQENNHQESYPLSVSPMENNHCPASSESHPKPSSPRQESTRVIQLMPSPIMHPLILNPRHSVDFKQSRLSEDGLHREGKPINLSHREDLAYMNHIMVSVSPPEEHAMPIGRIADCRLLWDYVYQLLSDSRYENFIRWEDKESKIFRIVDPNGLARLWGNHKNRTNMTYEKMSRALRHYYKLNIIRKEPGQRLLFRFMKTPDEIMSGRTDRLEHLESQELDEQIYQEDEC

Chain of HSF1 (Q00613 whole entry): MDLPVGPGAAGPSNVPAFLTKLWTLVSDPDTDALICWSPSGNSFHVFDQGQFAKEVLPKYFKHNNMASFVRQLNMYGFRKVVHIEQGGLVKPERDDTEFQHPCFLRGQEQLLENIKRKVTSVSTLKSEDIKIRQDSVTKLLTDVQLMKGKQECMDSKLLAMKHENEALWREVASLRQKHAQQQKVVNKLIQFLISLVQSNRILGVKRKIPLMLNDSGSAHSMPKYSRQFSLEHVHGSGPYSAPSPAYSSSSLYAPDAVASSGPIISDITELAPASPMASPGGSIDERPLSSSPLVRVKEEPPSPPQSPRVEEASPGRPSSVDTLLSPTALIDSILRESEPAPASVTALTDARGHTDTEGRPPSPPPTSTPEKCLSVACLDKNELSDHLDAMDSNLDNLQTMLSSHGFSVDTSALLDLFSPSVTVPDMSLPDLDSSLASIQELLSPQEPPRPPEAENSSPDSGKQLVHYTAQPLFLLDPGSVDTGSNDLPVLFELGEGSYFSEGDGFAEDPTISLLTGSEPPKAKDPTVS
Chain of CRX (O43186 whole entry): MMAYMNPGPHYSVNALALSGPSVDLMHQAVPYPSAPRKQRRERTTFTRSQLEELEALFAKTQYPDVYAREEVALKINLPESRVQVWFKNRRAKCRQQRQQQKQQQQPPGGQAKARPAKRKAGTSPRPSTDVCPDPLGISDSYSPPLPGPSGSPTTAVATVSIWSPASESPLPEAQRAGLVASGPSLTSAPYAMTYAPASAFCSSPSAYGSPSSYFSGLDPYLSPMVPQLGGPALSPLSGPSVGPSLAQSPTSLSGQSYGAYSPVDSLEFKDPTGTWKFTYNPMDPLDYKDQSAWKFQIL

Regarding CGCTAA, the binding signal is 1.01 fold enrichment (6-mer frequency, TF over GST control) in [1]; 1.05 fold enrichment (6-mer frequency, TF over GST control) in test [2]; 1 fold enrichment (6-mer frequency, TF over GST control) in test [3]; 1.09 fold enrichment (6-mer frequency, TF over GST control) in test [4]; 1.09 fold enrichment (6-mer frequency, TF over GST control) in test [5]; 1 fold enrichment (6-mer frequency, TF over GST control) in test [6]. In addition, the binding signal in test [7] was 1.34 fold enrichment (6-mer frequency, TF over GST control); in test [8], 1 fold enrichment (6-mer frequency, TF over GST control).

Consider TTGGAA, for which the binding signal in [1] was 1.01 fold enrichment (6-mer frequency, TF over GST control); in test [9] it was 1.03 fold enrichment (6-mer frequency, TF over GST control); in test [10] it was 1.04 fold enrichment (6-mer frequency, TF over GST control); in test [4] it was 1.32 fold enrichment (6-mer frequency, TF over GST control); in [5], 1.02 fold enrichment (6-mer frequency, TF over GST control); in test [6] it was 1.06 fold enrichment (6-mer frequency, TF over GST control). Besides, the binding signal is 1.07 fold enrichment (6-mer frequency, TF over GST control) in test [7]; 1 fold enrichment (6-mer frequency, TF over GST control) in test [11]; 1.03 fold enrichment (6-mer frequency, TF over GST control) in test [12].
